Experimental findings from PubChem BioAssay (NCATS) are described below.

Values joined by “and” are separate entries in the source; they are usually repeats but may differ in a detail not shown here. Identical values can stand only once. Active and inactive are the calls of the source. Unless noted, calls follow the shape of the dose curve; as a rule, active = well fitted curve in the direction sought with a large enough effect; inconclusive = small, poorly fitted or top-dose-only effect, or another doubt; inactive = no such curve, though single readings can be large; an effect the other way counts as inactive or inconclusive.

Assay [1] is described as follows: Cellular Toxicity (caspase-3) Jurkat (AID 655).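 Also: cells exposed to compound for 16 h at 37 °C before reading.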 The conditions noted are these: Jurkat caspase-3 activation, luminescence; caspase-3 activation: at 92.2 µM (top of the series), DMSO = 0%, tamoxifen = 100%. The essentials: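 Jurkat cells (5000/well) in complete medium were treated with compounds for 16 hr at 37 °C, then Caspase-Glo 3/7 luminescence was read after 20 min at room temperature. Data normalized to DMSO (basal) and 100 uM tamoxifen (100%); AC50 from Hill fit.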

In assay [2] the target is Glucocorticoid receptor (Homo sapiens) (UniProt P04150). The assay is described as follows: qHTS assay for small molecule agonists of glucocorticoid receptor signaling (AID 588532; active = well fitted curve in the direction sought with a large enough effect in the signal ratio, with a control signal flat; inconclusive = small, poorly fitted or top-dose-only effect, or a change in a side signal; inactive = no such curve, though single readings can be large or run the other way; the % refers to the signal ratio;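 also: 100% = dexamethasone at 0.1 µM and 0% = DMSO only wells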). To be noted: HeLa MMTV-bla, beta-lactamase ratio, agonist, 18 h; activation: stronger effect = higher value, percent of dexamethasone control, DMSO zero. The essentials:
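MMTV-bla HeLa, beta-lactamase reporter; medium with 1% charcoal/dextran-stripped FBS; cpds up to 92 uM, 18 h, 37 C; CCF4 readout 460/530 nm; Hill fit → EC50, efficacy vs 0.1 uM dexamethasone = 100%.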

The target of assay [3] is Peroxisome proliferator-activated receptor delta (Homo sapiens) (UniProt Q03181). Description: qHTS assay for small molecule agonists of peroxisome proliferator-activated receptor delta signaling (AID 588534; calls by dose curve;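 also: 0% = DMSO basal wells and 100% = positive control agonist at 10 µM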). The essentials: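 EC50 and efficacy values derive from Hill fits of a concentration series in a beta-lactamase reporter cell assay. Exposure is 18 hrs at 37 C, with CCF4 fluorescence as the readout.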
Peroxisome proliferator-activated receptor delta (Homo sapiens), sequence (Q03181 whole entry, looked up): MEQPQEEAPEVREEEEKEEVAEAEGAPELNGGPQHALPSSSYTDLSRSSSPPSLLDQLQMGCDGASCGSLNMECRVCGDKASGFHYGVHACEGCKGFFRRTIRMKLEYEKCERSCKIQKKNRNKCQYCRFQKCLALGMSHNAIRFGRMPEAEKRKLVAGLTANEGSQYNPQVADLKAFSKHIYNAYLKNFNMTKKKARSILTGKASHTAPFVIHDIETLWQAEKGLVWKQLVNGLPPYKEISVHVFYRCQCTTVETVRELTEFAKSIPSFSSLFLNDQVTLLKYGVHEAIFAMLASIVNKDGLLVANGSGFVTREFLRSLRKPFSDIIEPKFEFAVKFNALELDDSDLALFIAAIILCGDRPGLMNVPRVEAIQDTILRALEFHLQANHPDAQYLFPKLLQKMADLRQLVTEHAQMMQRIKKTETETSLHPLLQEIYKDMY
Background: In qHTS, concentration-response curves come from the screen itself.

The target in assay [4] is Vitamin D3 receptor (Homo sapiens) (UniProt P11473). Description: qHTS assay for small molecule antagonists of vitamin D receptor signaling (AID 588541; calls by dose curve; also: potency is read from the fitted curve at half-maximal effect). The essentials: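 VDR-UAS-bla HEK293T cells (2000/well, 2% charcoal-stripped FBS) were treated with titrated compounds plus 1-alpha,25-dihydroxyvitamin D3 (50 nM or 3 nM final) for 16 h at 37 C. CCF4 beta-lactamase fluorescence was read; Hill fits gave IC50.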
Vitamin D3 receptor (Homo sapiens), sequence (P11473 whole entry, looked up): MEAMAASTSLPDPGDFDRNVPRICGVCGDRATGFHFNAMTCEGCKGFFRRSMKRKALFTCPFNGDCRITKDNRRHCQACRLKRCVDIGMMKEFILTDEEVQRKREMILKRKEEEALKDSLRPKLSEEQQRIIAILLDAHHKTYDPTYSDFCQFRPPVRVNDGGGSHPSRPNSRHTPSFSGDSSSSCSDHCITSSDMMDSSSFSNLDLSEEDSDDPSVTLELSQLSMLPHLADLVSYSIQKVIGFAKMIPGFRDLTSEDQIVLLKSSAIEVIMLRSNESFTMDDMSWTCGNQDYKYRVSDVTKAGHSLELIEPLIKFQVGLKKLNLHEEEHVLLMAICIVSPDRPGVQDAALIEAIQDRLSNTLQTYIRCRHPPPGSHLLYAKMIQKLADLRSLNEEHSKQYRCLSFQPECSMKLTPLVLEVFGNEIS

The target is the same in assay [5]. The assay is described as follows: qHTS assay for small molecule agonists of vitamin D receptor signaling (AID 588543; calls by dose curve;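 also: 0% = DMSO basal and 100% = reference agonist control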). In a few lines: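 GeneBLAzer VDR-UAS-bla HEK293T cells in 2% charcoal-stripped FBS medium were dosed with compound titrations for 16 h at 37 °C; CCF4 β-lactamase readout (405 nm ex, 460/530 nm em). EC50 and efficacy from Hill fits, normalized to 50 nM calcitriol (100%) and DMSO (0%).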

Assay [6] in a line: qHTS assay for small molecule agonists of the antioxidant response element (ARE) signaling pathway (AID 651741; active = well fitted activation curve with a large enough effect in the signal ratio; inconclusive = small, poorly fitted or top-dose-only effect, or effect the other way, or a change in a side signal; the % refers to the signal ratio; also: potency is read from the fitted curve at half-maximal effect). The essentials: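 Beta-lactamase reporter expression driven by the antioxidant response element in HepG2 cells was detected by fluorescence with LiveBLAzer B/G FRET substrate (2 h, room temperature) following 16 h compound treatment at 37 C.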
A short description of assay [7]: qHTS assay for small molecule activators of the p53 signaling pathway (AID 651743; active = well fitted activation curve with a large enough effect in the signal ratio, not every such curve was filed as active; inconclusive = small, poorly fitted or top-dose-only effect, or a change in a side signal; the % refers to the signal ratio; also: % of control where 0% means no effect). The conditions noted are these: HCT-116 p53RE-bla, beta-lactamase FRET ratio, 16 h; activation: stronger effect = higher value. In a few lines: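 Here HCT-116 cells with an integrated p53-responsive beta-lactamase gene were incubated with compounds (16 hours, 37 C) after a 5-hour plating period; beta-lactamase activity was detected as fluorescence intensity via B/G FRET substrate.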

Assay [8] can be described thus: Cell Viability - LYMP2-026 (AID 989).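 Also: cells exposed to compound for 24 h at 37 °C; nearly all actives have a fitted effect of over 50% in size.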 Also: potency is read from the fitted curve at half-maximal effect. The essentials:
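Acute toxicity screen in complete culture medium, with 24 hr compound exposure at 37 C. Viability read as cellular ATP via luciferase reaction, with tetraoctylammonium bromide (6.4pM to 92 uM) as positive control.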

Assay [9] addresses Estrogen receptor (Homo sapiens) (UniProt P03372). The assay is described as follows: qHTS assay for small molecule antagonists of estrogen receptor alpha signaling (AID 588513; active = well fitted curve in the direction sought with a large enough effect in the signal ratio, with a control signal flat, not every such curve was filed as active; inconclusive = small, poorly fitted or top-dose-only effect, or effect the other way, or a change in a side signal; inactive = no such curve, though single readings can be large or run the other way; the % refers to the signal ratio; also: potency is read from the fitted curve at half-maximal effect). In a few lines: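 ER-alpha-UAS-bla GripTite HEK 293 cells in medium with 2% charcoal/dextran-treated FBS were preincubated 4 h at 37 C, dosed with compound (1:2 titration), stimulated with 0.5nM 17-beta-estradiol for 18 h, then read by CCF4 beta-lactamase fluorescence.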

Assay [10] addresses Bile acid receptor (Homo sapiens) (UniProt Q96RI1). The assay is described as follows: qHTS assay for small molecule agonists of farnesoid X receptor signaling (AID 588527; calls by dose curve;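 also: 0% = vehicle basal and 100% = reference agonist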). To be noted: HEK293T FXR-UAS-bla, beta-lactamase ratio, 16 h; activation: stronger effect = higher value. The essentials: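 FXR-UAS-bla HEK293T, 10% dialyzed FBS; cpds up to 92 uM titration, 16 h 37 C; CCF4 dye 2 h RT; fluorescence. Normalized to chenodeoxycholic acid 100 uM (100%) and DMSO (0%); Hill fit gives EC50, efficacy.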

For assay [11], the target named is Thyroid hormone receptor beta (Homo sapiens) (UniProt P10828). The assay is described as follows: qHTS assay for small molecule agonists of thyroid hormone receptor beta signaling (AID 588545; calls by dose curve;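 also: 0% = DMSO only and 100% = 10 nM T3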). In a few lines:
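Efficacy and EC50 values derive from Hill fits of qHTS titration data, normalized to 10 nM T3 and DMSO-only wells. HEK 293 reporter cells were stimulated for 18 hrs at 37 C, with beta-lactamase activity measured by CCF4 fluorescence.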

For assay [12] the target is unchanged. Description: qHTS assay for small molecule antagonists of thyroid hormone receptor beta signaling (AID 588547; active = well fitted inhibition curve with a large enough effect in the signal ratio, with a control signal flat, not every such curve was filed as active; inconclusive = small, poorly fitted or top-dose-only effect, or effect the other way, or a change in a side signal; the % refers to the signal ratio;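 also: cells stimulated with 0.4 nM T3 agonist during compound exposure; % is scaled to controls: 0 for no effect and ±100 for the full control effect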). The conditions noted are these: TR-UAS-bla HEK293, beta-lactamase ratio, antagonist mode, 18 h. The essentials: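 TR-UAS-bla GripTite HEK293 cells in 2% charcoal/dextran FBS medium were preincubated 4 h at 37 C, given compound (0.59 nM to 92 uM) plus 0.4 nM T3 (final) for 18 h, then CCF4 for 2 h at RT; Hill fit gave IC50.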

A short description of assay [13]: qHTS assay for small molecule disruptors of the mitochondrial membrane potential - 1 hr assay (AID 651754; calls by dose curve; also: nearly all actives have a fitted effect of over 35% in size; also: potency is read from the fitted curve at half-maximal effect). The essentials: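 In this qHTS format, a 1 hr compound treatment of HepG2 cells precedes Mito-MPS staining, and membrane potential is judged from aggregate (red) against monomer (green) fluorescence intensity.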
Assay [14] can be described thus: qHTS assay for small molecule antagonists of retinoid X receptor alpha signaling (AID 588546).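 Also: cells stimulated with 9-cis-retinoic acid as agonist; % is scaled to controls: 0 for no effect and ±100 for the full control effect.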 The conditions noted are these: HEK293T RXRa-UAS-bla, beta-lactamase ratio, antagonist mode; measured here: W530 green channel, cytotoxicity proxy. In a few lines: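 Beta-lactamase reporter inhibition, read as CCF4 fluorescence ratio (ex 405, em 460/530 nm) after 2 h at RT. HEK293T UAS-bla cells, 2500/well, were stimulated with 9-cis-RA at 500 or 100 nM final alongside test compound for 18 h at 37 C.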

Assay [15] has as its target Guanine nucleotide-binding protein G(i) subunit alpha-1 (Homo sapiens) (UniProt P63096). Description: qHTS Assay for Inhibitors of RGS12 GoLoco Motif Activity (Green Fluorophore) (AID 879).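 Also: 0% = labeled peptide with Gαi1 and full inhibition = labeled peptide alone without protein; negative values mean loss of peptide binding seen as reduced polarization.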 In a few lines:
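A drop in FITC polarization marked displacement of the FITC-tagged RGS12 GoLoco peptide (10 nM) from Gαi1 (50 nM). Compounds were incubated 10 min at room temperature in Tris pH 7.5 buffer containing 150 mM NaCl, 0.1 mM GDP and 0.05% NP40; unlabeled peptide titration served as control.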

Assay [16] concerns the target Pyruvate kinase (Leishmania mexicana) (UniProt Q27686). The assay is described as follows: qHTS Validation Assay for Inhibitors of Leishmania Mexicana Pyruvate Kinase (AID 945).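 Also: 0% = DMSO only neutral control wells.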 In a few lines:
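The enzyme is a highly purified E451W mutant of LmPYK used at 0.2 nM. It converts 0.5 mM PEP and 0.1 mM ADP over 1 h at room temperature; product ATP is quantified by luciferase luminescence relative to DMSO controls.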

The target in assay [17] is Pyruvate kinase PKM (Homo sapiens) (UniProt P14618). Description: qHTS Assay for Activators of Human Muscle Pyruvate Kinase (AID 954; active = well fitted curve in the direction sought with a large enough effect, not every such curve was filed as active; inconclusive = small, poorly fitted or top-dose-only effect, or effect the other way, or another doubt; inactive = no such curve, though single readings can be large or run the other way;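 also: 0% = uninhibited enzyme and -100% = no enzyme or full thiadiazolimine inhibition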). The essentials: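 A coupled luminescent readout tracked ATP made from ADP by purified PKM2. Final conditions included 0.1 nM enzyme, PEP and ADP at 0.5 and 0.1 mM, pH 7.2 imidazole buffer with BSA, and a one-hour room-temperature reaction.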
Pyruvate kinase PKM (Homo sapiens), sequence (P14618 whole entry, looked up): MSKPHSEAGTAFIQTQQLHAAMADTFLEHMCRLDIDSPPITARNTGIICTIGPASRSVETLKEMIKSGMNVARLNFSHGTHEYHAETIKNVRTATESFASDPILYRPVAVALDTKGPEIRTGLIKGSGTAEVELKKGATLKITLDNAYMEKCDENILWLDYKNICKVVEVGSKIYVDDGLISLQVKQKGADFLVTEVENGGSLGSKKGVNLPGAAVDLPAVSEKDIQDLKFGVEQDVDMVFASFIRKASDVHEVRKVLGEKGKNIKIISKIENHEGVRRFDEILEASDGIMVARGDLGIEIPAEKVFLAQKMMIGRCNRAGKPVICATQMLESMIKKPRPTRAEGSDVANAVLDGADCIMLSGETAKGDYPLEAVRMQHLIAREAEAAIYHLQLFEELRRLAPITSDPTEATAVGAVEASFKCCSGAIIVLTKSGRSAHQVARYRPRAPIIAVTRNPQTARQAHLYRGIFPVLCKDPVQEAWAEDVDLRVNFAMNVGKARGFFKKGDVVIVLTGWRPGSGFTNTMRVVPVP

Assay [18] addresses Alpha-galactosidase (Coffea arabica) (UniProt Q42656). Description: Counterscreen for Glucocerebrosidase Inhibitors: qHTS Assay for Coffee Bean alpha-Galactosidase at pH 4.5 (AID 957).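 Also: plate controls were enzyme alone for no effect and no enzyme for full effect.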 In a few lines:
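Quantitative HTS of compounds (0.7 nM to 77 uM) against coffee bean alpha-galactosidase at pH 4.5, measuring 4-methylumbelliferone fluorescence released from 80 uM substrate.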
(Counterscreens check selectivity or assay interference.)

Assay [19] deals with alpha-glucosidase (Oryza sativa, rice) (UniProt Q653V4). The assay is described as follows: Counterscreen for Glucocerebrosidase Inhibitors: qHTS Assay for Rice alpha-Glucosidase at pH 5.0 (AID 997).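 Also: 0% = full activity with enzyme and -100% = basal without enzyme.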 In a few lines:
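Endpoint fluorogenic assay at pH 5.0: compounds (0.7 nM to 77 uM) titrated against 4 nM rice enzyme and 400 uM 4-MU-alpha-glucoside for 20 min at room temperature; NaOH/glycine stop, read ex 365/em 440 nm, Hill-fitted AC50.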

For assay [20], the target named is Alpha-galactosidase (Coffea arabica) (UniProt Q42656). Description: Counterscreen for Glucocerebrosidase Inhibitors: qHTS Assay for Coffee Bean alpha-Galactosidase at pH 5.9 (AID 998).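 Also: plate controls were uninhibited enzyme for no effect and no-enzyme basal signal for full effect.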 In a few lines: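 In 50 mM citric acid pH 5.9 with 0.005% Tween-20, coffee bean enzyme hydrolyses 80 uM 4-MU alpha-D-galactopyranoside over 20 min at RT. Activity is normalized to controls; AC50 comes from Hill-modelled concentration-response data.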
Alpha-galactosidase (Coffea arabica), sequence (Q42656 whole entry, looked up): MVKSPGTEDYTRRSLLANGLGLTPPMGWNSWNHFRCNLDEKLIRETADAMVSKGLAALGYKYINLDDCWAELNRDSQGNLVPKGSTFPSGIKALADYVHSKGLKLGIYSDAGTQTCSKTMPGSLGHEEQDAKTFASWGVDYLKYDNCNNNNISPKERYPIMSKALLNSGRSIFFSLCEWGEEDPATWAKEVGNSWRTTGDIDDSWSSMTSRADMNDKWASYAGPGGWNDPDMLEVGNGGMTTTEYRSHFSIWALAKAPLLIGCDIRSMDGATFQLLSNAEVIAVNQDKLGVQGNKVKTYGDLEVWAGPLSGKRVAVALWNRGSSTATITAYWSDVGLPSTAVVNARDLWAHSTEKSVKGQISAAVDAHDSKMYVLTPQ

Thyroid hormone receptor beta (Homo sapiens), sequence (P10828 whole entry, looked up): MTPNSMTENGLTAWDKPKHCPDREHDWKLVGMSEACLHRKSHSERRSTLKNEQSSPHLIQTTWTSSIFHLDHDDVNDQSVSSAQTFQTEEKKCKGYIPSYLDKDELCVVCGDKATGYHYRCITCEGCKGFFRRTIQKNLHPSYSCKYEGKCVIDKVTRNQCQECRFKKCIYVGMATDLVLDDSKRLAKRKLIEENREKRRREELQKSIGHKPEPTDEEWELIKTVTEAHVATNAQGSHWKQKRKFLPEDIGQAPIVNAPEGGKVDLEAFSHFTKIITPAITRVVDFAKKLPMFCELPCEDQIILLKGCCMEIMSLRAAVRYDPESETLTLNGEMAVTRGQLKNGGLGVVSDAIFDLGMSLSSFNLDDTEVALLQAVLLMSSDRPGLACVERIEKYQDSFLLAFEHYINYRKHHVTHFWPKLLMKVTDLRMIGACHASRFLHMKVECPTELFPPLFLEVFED
Guanine nucleotide-binding protein G(i) subunit alpha-1 (Homo sapiens), sequence (P63096 whole entry, looked up): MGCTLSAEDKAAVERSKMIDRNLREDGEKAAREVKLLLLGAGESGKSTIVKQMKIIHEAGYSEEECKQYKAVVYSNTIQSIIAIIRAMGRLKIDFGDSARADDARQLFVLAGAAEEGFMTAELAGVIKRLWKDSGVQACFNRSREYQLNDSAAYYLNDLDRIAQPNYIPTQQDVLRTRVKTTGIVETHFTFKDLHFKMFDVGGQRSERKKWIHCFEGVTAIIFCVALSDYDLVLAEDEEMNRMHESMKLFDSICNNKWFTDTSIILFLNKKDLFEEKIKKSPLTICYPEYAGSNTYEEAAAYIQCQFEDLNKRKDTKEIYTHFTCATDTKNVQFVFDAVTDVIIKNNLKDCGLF
Glucocorticoid receptor (Homo sapiens), sequence (P04150 whole entry, looked up): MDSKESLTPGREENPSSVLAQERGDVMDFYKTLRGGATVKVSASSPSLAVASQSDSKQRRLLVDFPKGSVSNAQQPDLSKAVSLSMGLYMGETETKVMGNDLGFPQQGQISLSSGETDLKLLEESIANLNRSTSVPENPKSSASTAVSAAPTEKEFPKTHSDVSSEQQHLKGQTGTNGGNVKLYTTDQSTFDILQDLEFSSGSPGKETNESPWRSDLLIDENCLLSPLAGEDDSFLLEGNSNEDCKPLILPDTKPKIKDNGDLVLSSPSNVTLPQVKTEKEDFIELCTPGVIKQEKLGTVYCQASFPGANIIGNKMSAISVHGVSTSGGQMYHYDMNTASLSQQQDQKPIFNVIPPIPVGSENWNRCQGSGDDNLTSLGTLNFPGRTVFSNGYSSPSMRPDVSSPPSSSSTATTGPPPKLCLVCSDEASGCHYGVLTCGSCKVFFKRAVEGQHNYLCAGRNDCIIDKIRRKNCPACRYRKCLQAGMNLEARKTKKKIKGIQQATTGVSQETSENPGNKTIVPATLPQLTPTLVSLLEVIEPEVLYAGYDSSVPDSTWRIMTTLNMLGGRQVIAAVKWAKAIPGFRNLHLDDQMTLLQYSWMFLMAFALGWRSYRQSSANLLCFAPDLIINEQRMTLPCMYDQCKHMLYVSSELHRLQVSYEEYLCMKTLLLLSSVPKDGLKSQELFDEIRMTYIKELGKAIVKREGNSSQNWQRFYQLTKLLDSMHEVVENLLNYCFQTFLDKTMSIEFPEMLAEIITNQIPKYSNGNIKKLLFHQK
Estrogen receptor (Homo sapiens), sequence (P03372 whole entry, looked up): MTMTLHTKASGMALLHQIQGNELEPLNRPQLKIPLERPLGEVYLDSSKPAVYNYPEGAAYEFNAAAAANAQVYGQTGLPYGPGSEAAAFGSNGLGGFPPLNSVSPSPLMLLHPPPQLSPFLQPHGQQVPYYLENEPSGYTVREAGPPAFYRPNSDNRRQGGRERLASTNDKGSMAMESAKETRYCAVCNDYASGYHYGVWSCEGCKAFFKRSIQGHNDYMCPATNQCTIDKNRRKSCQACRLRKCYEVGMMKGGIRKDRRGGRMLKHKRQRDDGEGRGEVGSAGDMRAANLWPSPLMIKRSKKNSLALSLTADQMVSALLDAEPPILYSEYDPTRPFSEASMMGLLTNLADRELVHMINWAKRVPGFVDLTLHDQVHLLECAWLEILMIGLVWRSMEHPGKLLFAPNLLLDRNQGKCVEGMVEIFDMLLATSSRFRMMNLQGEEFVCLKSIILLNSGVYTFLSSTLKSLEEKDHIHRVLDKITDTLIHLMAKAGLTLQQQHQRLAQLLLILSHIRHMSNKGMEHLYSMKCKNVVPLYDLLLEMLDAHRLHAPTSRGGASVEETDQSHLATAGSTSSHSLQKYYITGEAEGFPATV
Pyruvate kinase (Leishmania mexicana), sequence (Q27686 2-499 E452W): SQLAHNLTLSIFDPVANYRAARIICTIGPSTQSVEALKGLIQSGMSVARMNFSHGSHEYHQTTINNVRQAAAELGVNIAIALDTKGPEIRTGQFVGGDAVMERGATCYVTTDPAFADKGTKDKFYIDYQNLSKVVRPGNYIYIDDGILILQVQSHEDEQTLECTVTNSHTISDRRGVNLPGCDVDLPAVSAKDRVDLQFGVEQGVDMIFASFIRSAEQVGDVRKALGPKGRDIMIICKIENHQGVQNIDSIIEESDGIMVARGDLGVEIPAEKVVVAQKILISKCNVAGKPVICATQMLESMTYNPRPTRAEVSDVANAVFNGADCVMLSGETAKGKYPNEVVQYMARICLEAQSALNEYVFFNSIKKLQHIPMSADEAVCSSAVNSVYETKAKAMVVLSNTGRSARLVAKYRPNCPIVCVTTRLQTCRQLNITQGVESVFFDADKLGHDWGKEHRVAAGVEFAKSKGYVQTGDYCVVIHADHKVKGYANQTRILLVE
Bile acid receptor (Homo sapiens), sequence (Q96RI1 whole entry, looked up): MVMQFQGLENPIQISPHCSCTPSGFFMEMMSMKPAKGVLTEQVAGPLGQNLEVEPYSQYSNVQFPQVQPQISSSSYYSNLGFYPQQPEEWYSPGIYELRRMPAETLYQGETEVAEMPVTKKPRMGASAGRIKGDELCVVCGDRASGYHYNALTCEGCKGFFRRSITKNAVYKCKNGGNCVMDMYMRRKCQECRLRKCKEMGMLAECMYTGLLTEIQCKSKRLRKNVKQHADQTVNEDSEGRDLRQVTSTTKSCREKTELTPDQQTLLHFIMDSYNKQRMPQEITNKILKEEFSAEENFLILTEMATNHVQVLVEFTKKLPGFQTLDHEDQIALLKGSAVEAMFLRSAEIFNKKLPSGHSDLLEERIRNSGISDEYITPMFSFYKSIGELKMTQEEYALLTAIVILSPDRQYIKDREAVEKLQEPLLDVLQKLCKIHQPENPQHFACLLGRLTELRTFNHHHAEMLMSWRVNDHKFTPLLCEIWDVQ

For the molecule `ClC1=C(Cl)C2(Cl)C3C(Cl)C(Cl)CC3C1(Cl)C2(Cl)Cl` (centres undefined), the caspase-3 activation in assay [1] was 81.5% (active). Besides, the activation in assay [2] is 17.3% (inactive); in assay [7], 0.792% (inactive). Moreover, the result in assay [3] and in [5] was inactive. Besides, the Potency entry in [4] was “inactive”. Further, the Potency in assay [6] is 66.8 µM (active).
Turning to `Clc1ccc(C(c2ccc(Cl)cc2)C(Cl)Cl)cc1`, in assay [1], the caspase-3 activation is 22.6% (inactive). Besides, the Potency entry in assay [8] and in assay [11] was “inactive” each time. Further, the Potency was 39.8 µM [inconclusive] (active) in assay [9]; 66.8 µM (active) and 61.1 µM (active) in assay [6]; 59.6 µM (active) in assay [13]. In addition, the results for the activation in assay [10] and in assay [2] were 3.84% (inactive) and -2.1% (inactive), respectively. Also, the outcome in assay [3] and in assay [5] was inactive. Moreover, in [12], the activity change % (negative = inhibition) is -7.83% (inactive) and -28.4% (inactive).
Take `[CH3][Hg][Cl]`: in assay [1], the caspase-3 activation is -8.35% (inactive). The Potency is 5.01 µM (active) in assay [8]; 39.8 µM [inconclusive] (active) in assay [9]; 3.16 µM (active) in assay [4]; 23.7 µM (active) in assay [6]; 21.1 µM (active) in [13]. In addition, the activation in assay [2] was -4.13% (inactive). The max response in [14] is -30.3%.
Consider `[Cd+2].[Cl-].[Cl-]`, for which the caspase-3 activation in [1] was -2.73% (inactive). For the same molecule, the Potency in [9] is 44.7 µM [inconclusive] (active). Also, the result in assay [5] was inactive. In [11], the Potency result was “inactive”. The activation in [7] is -8.9% (inactive).
For the molecule `O=[N+]([O-])C(Br)Br`, the Potency is 20 µM (active) in [8] and 47.3 µM (active) in [6]. In addition, the activation in assay [2] was -5.74% (inactive); in assay [7] it was 12.3% (inactive). In addition, the molecule was classed as inactive in assay [3] and in assay [5]. For the same molecule, the Potency entry in [4], in [11] and in assay [13] was “inactive” in each case. Also, the max response in assay [14] is -6.12%. In assay [12], the activity change % (negative = inhibition) was 4.06% (inactive).
For the molecule `C[C@@H]1O[C@@H](O[C@H]2C[C@@H](O)[C@]3(CO)[C@@H]4[C@@H](O)C[C@]5(C)[C@H](C6=CC(=O)OC6)CC[C@@]5(O)[C@H]4CC[C@@]3(O)C2)[C@H](O)[C@H](O)[C@@H]1O`, the Potency entry in assay [15] and in [16] was “inactive” throughout. The result in assay [17], in assay [18], in assay [19] and in [20] was inactive.
As to `O=[N+]([O-])c1ccc(O[C@H]2O[C@@H](CO)[C@@H](O)[C@@H](O)[C@@H]2F)c([N+](=O)[O-])c1`, the Potency result in assay [15] and in [16] was “inactive” throughout. Further, the outcome in assay [17], in assay [18] and in [19] was inactive.
Consider `Oc1cc2c(cc1O)[C@H]1c3ccccc3CN[C@@H]1CC2`, for which the Potency result in assay [15] and in assay [16] was “inactive” each time. For the same molecule, the outcome in assay [19] and in [20] was inactive.
On to `O[C@@H]1CCCC[C@H]1N1CCC(c2ccccc2)CC1`, for which the Potency entry in [15] and in assay [16] was “inactive” in each case. Also, the molecule was called inactive in assay [17], in [18] and in [19].
`Oc1ccc2c3c1O[C@@H]1[C@@H](O)CC[C@]4(O)[C@H](C2)N(CC2CCC2)CC[C@@]314`: the Potency result in assay [15] and in [16] was “inactive” each time. For the same molecule, the molecule was classed as inactive in assay [17], in assay [18], in assay [19] and in [20].
Consider `COC[C@H]1OC(=O)c2coc3c2[C@@]1(C)C1=C(C3=O)[C@H]2CCC(=O)[C@@]2(C)C[C@H]1OC(C)=O`, for which the call in assay [18] was inactive.
